Results on 30 compounds are retold here after PubChem BioAssay AID1045 (SRMLSC, 2008).

Out of some 1,500 compounds screened, about 1,400 (93%) were called active. No rule for the calls is given here. The set was probably picked from earlier hits. Not all results are given here. Results with a measured potency or affinity are listed apart.

The assay can be described thus: viability of HCT116 lacking mutant beta-catenin – cell-based, human colon tumor, dose response (AID 1045). Conditions: HCT116 beta-catenin knockout viability, CellTiter-Glo, 60 h; series mostly up to 30 µM; viability: at the top concentration. On the technique in general: ATP-based viability assays read luminescence as a measure of living cells.
What is called viability is a read-out of living cells in per cent, often relative to untreated cells. Turning to `CCCNC(=O)OC[C@H]1O[C@H](CCO/N=C/[C@@H](NS(=O)(=O)c2ccc(C)cc2)[C@H](C)/C=C/CC(=O)OC)C=C[C@@H]1Oc1ccc(OC)cc1`, the “viability” value is 90.3% (inactive).

As for `O=C(Nc1ccccc1Cl)NC1(C(=O)N2CCCC2)CCCCC1`, the “viability” value is 94.7% (inactive).

As for `Cc1ccc(C(=O)c2coc3c2C(=O)C(=O)c2ccccc2-3)cc1`, the “viability” value was 91.4% (inactive).

As to `CCCC(=O)Nc1sc2c(c1C#N)CCCCC2`, the “viability” value is 98.2% (inactive).

For the compound `CCN1CCN(Cc2ccc(OCc3ccccc3)cc2)CC1`, the “viability” value is 86.3% (inactive).

Take `S=C(NCCc1ccc(Cl)cc1)Nc1ccc(Cl)cc1Cl`: the “viability” value is 84.2% (inactive).

As for `O=C(Nc1cccc(C(F)(F)F)c1)NC1CCCCC1`, the “viability” value was 93.5% (inactive).

For the compound `C=C1C(O)C[C@H]2C(=C)CCC3[C@H](OC(=O)[C@]3(O)CO)[C@@H]12` (stereo not given in full), the “viability” value is 103% (inactive).

Turning to `Cc1ccc2cc3cc(C(=O)NCc4ccc5c(c4)OCO5)oc3nc2c1`, the “viability” value was 90.1% (inactive).

Turning to `Nc1nnc(SCc2ccc(Cl)cc2)s1`, the “viability” value is 91.9% (inactive).

Regarding `O=C(NC(=S)Nc1ccc2c(c1)OCO2)c1ccc(Cl)cc1`, the “viability” value is 87.5% (inactive).

With `COC(=O)CN1C(C)=Nc2ccc(Br)cc2C1c1ccccc1` (stereo not given), the “viability” value was 91.8% (inactive).

`COC(=O)C1=C(C)N(Cc2ccco2)C(=O)N[C@@H]1c1cccc(C(F)(F)F)c1`: the “viability” value is 83% (inactive).

Take `CCN1CCN(c2cc(C)c3cc(NC(=O)c4ccc5c(c4)OCO5)ccc3n2)CC1`: the “viability” value was 87.7% (inactive).

On to `CCN(CC)S(=O)(=O)c1ccc(NC2CCCc3ccccc32)nc1` (stereo not given), for which the “viability” value was 83.6% (inactive).

`COc1ccc(-c2cc(C(F)(F)F)nc(S(C)(=O)=O)n2)cc1OC`: the “viability” value is 81.2% (inactive).

Consider `O=C(Nc1cccc(-c2nnc(-c3ccccc3)o2)c1)C1CCCCC1`, for which the “viability” value is 95.4% (inactive).

As for `Cc1ccccc1NC(=O)c1ccc2c(c1)OCCO2`, the “viability” value was 88.1% (inactive).

Consider `CSc1n[nH]c(NCc2cccs2)n1`, for which the “viability” value is 102% (inactive).

Regarding `Cc1cc(C)n(C(=O)CNc2ccc(C)c(C)c2)n1`, the “viability” value was 91.1% (inactive).

In the case of `CCCC/C(C)=N\NC(=O)CNS(=O)(=O)c1ccc([N+](=O)[O-])cc1`, the “viability” value is 97.5% (inactive).

Regarding `COc1ccc(-n2c(O)c(/C=N/NS(=O)(=O)c3ccc(C)cc3)c3ccccc3c2=O)cc1OC`, the “viability” value was 80.6% (inactive).

For the compound `COCCN1C(=O)c2oc3ccccc3c(=O)c2C1c1ccc(OC)c(OC)c1` (stereo not given), the “viability” value was 89.8% (inactive).

Turning to `O=C(Nc1cccc(C(F)(F)F)c1)/C(=C\c1ccco1)NC(=O)c1cccs1`, the “viability” value is 82% (inactive).

Regarding `O=C(Nc1ccc(-c2nc3ccccc3o2)cc1)c1cccnc1`, the “viability” value is 103% (inactive).

`O=C(NCc1ccco1)C1CCN(S(=O)(=O)Cc2ccccc2)CC1`: the “viability” value was 98.3% (inactive).

As for `CCOC(=O)c1c(-c2ccc(C)cc2)csc1NC(=O)/C(C#N)=C/c1ccc(O)c(OC)c1`, the “viability” value was 90.9% (inactive).

As to `Cc1ccc(C(=O)NCCc2nnc(SCC(=O)Nc3nc(-c4ccccc4)cs3)n2C)cc1`, the “viability” value is 92.9% (inactive).

As to `CCn1c(Cc2ccc(OC)cc2)nnc1SCC(=O)Nc1cccc(C(=O)OC)c1`, the “viability” value was 103% (inactive).

With `COc1ccc(-c2cc(C(F)F)n3ncc(C(=O)n4ccnc4C)c3n2)cc1`, the “viability” value was 86.4% (inactive).
